The text below walks through data of PubChem BioAssay.

SMILES strings stand for the structures. Inconclusive results are not listed. Activity calls are given as the source filed them.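 How the source made its calls, unless noted: active means normalized viability below 100% at a tested concentration; inactive means the rest.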

Test [1] is described as follows: viability loss in pontine glioma line – cell-based, SU-DIPG-XVII, MIPE5.0, CellTiter-Glo, qHTS, dose response (AID 1347060; cut-off not given, nearly all actives have AC50 up to about 26 µM;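 on AC50: cells exposed to compound for 48 hours before viability readout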). The settings on record: CellTiter-Glo ATP luminescence. A general note: Cellular ATP, detected with luciferase, serves as a proxy for viable cell number.
A short description of test [2]: viability loss in pontine glioma line – cell-based, SU-DIPG-XIII, MIPE4.0, CellTiter-Glo, qHTS, dose response (AID 1347061; cut-off not given, nearly all actives have AC50 up to about 37 µM;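 further: cells exposed to compound for 48 hours before readout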). As to conditions: CellTiter-Glo ATP luminescence.
Test [3] is described as follows: viability loss in pontine glioma line – cell-based, JHH-DIPG-1, MIPE4.0, CellTiter-Glo, qHTS, dose response (AID 1347062; cut-off not given, nearly all actives have AC50 up to about 27 µM;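 on AC50: cells exposed to compound for two days before readout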). The settings on record: JHH-DIPG-1 viability, CellTiter-Glo ATP luminescence.
The nature of test [4]: viability loss in pontine glioma line – cell-based, SU-DIPG-XIII, MIPE5.0, CellTiter-Glo, qHTS, dose response (AID 1347064; cut-off not given, nearly all actives have AC50 up to about 23 µM;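 on AC50: cells exposed to compound for 48 hours before the viability read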). As to conditions: CellTiter-Glo ATP luminescence.
A short description of test [5]: viability loss in pontine glioma line – cell-based, SU-DIPG-XXV, MIPE5.0, CellTiter-Glo, qHTS, dose response (AID 1347065; cut-off not given, nearly all actives have AC50 up to about 26 µM;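 further: cells exposed to compound for 48 hours before ATP readout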). The settings on record: CellTiter-Glo ATP luminescence.
Test [6] in a line: growth inhibition of DIPG cells – cell-based, MIPE4.0 library, CellTiter-Glo luminescence, qHTS (AID 1347066; cut-off not given, nearly all actives have AC50 up to about 30 µM;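 further: cells exposed to compound for 48 hours before readout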). The settings on record: SU-DIPG-VI viability, CellTiter-Glo ATP luminescence.
Test [7] in a line: growth inhibition of DIPG cells – cell-based, MIPE5.0 library, qHTS (AID 1347068; cut-off not given, nearly all actives have IC50 up to about 30 µM;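 on IC50: cells exposed to compound for 48 hours before viability readout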). The settings on record: SU-DIPG-XXV viability. A general note: qHTS replaces the single test concentration by a dilution series.
Test [8] in a line: JHH-DIPG-1 glioma cell viability, MIPE5.0 library, CellTiter-Glo luminescence, qHTS (AID 1347067; cut-off not given, nearly all actives have AC50 up to about 26 µM;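 further: cells exposed to compound for 48 hours before readout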). The settings on record: JHH-DIPG-1 glioma viability, CellTiter-Glo ATP luminescence.
Test [9] is described as follows: viability loss in pontine glioma line – cell-based, SU-DIPG-IV, MIPE4.0, CellTiter-Glo, qHTS, dose response (AID 1347063; cut-off not given, nearly all actives have AC50 up to about 30 µM;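 further: compound exposure lasted 48 hours before the viability readout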). As to conditions: CellTiter-Glo ATP luminescence.
The nature of test [10]: viability loss with induced miR-34 in A549 – imaging, A549 dox-inducible miR-34, nuclei and caspase counts, primary screen (AID 1347080;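 active means compounds whose cell count with miR-34 switched on is under 0.7 times the count with it off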). The settings on record: A549 miR-34 inducible, Hoechst nuclei count, 48 h.
Test [11] can be described thus: MELAS cybrid and Rieske KO viability enhancers – cell-based, MELAS cybrids, Rieske KO mouse fibroblasts, CellTiter-Glo, primary screen (AID 1508586;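 active means mean z-score across replicates of 1.96 or higher in either the MELAS or the Rieske mutant cell line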;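 further: z relative to plate mean and SD of compound and empty wells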). As to conditions: low glucose.
Test [12] can be described thus: drug combination growth inhibition, ovarian cancer – cell-based, oncology-focused library, rucaparib conditional, profiling panel (AID 1508598). The settings on record: patient-derived ovarian cancer cells, CellTiter-Glo viability, 144 h, stronger effect = lower value.

Consider `Cn1c(CNc2ccc(C(=N)N)cc2)nc2cc(C(=O)N(CCC(=O)O)c3ccccn3)ccc21`, for which the call in test [1], in test [2], in test [3], in [4], in test [5] and in [6] was inactive. Besides, the outcome in test [7] was inactive.

Consider `O=C(NC[C@H](O)CO)c1ccncc1Nc1ccc(I)cc1F`, for which the AC50 in test [1] was 0.742 µM (active); in test [2], 1.32 µM (active); in [3] it was 1.48 µM (active); in test [4], 0.417 µM (active); in [5], 0.59 µM (active); in test [8], 0.332 µM (active). The call in [6] and in [7] was inactive.

As to `Nc1nc2c(c(=O)[nH]1)N(C=O)[C@H](CNc1ccc(C(=O)N[C@@H](CCC(=O)O)C(=O)O)cc1)CN2`, the call in test [1], in test [2], in [3], in [4], in test [5] and in test [6] was inactive. The compound was classed as inactive in [8] and in test [7].

For the compound `COc1ccccc1-c1cccc(-c2c(O)c3cc(C#N)c(Cl)cc3[nH]c2=O)c1`, the outcome in [1], in [2], in test [3], in test [4], in [5] and in [6] was inactive. Further, the result in test [8] and in test [7] was inactive.

Regarding `CN(CC(=O)N(Cc1ccc(C2CCCCC2)cc1)c1ccc(C(=O)O)c(O)c1)S(=O)(=O)c1c(F)c(F)c(F)c(F)c1F`, the AC50 is 8.33 µM (active) in test [1]; 11.8 µM (active) in test [2]; 16.6 µM (active) in [3]; 6.61 µM (active) in test [4]; 9.34 µM (active) in test [5]; 3.32 µM (active) in [6]. In addition, the AC50 in test [8] was 3.72 µM (active). The IC50 in test [7] is 8.33 µM (active).

Take `CCCCCCCCCCCCCCCC(=O)O[C@@H]1[C@@H](O)[C@@H](O)[C@@H]([C@H](NC(=O)[C@@H]2C[C@@H](CCC)CN2C)[C@H](C)Cl)O[C@@H]1SC`: the compound was called inactive in test [1], in [2], in [3], in test [9], in test [6] and in test [7]. Also, the AC50 in [8] is 10.5 µM (active).

As to `C[C@H]1[C@H](C)CC[C@]2(C(=O)O)CC[C@]3(C)C(=CC[C@@H]4[C@@]5(C)C[C@@H](O)[C@H](O)[C@@](C)(CO)[C@@H]5CC[C@]43C)[C@H]12`, the compound was called inactive in test [1], in test [2], in test [3], in [4], in test [5] and in test [6]. In [7], the result was inactive.

As to `COc1cc2c(Oc3ccc4[nH]c(C)cc4c3F)ncnc2cc1OCCCN1CCCC1`, the AC50 is 1.86 µM (active) in test [1]; 6.62 µM (active) in test [2]; 20.9 µM (active) in test [3]; 2.35 µM (active) in test [4]; 2.09 µM (active) in test [5]; 23.5 µM (active) in test [6]. The AC50 in test [8] was 11.8 µM (active). The IC50 in test [7] is 16.6 µM (active). Besides, the fold change in [10] (stronger effect = lower value, cell number ratio, induced over uninduced) is 0.973 (inactive); in [10] (measured here: relative caspase fold change +Dox/-Dox), 1.09. Besides, the cell count in test [10] (measured here: total cells with miR-34 induction, stronger effect = lower value) was found to be 3660; in test [10] (measured here: total cells without miR-34 induction) it was 3760. Moreover, the z-score in test [11] (MELAS cybrid survival, CellTiter-Glo 48 h, stronger effect = higher value) is -0.469 (inactive); in test [11] (Rieske KO mouse fibroblast survival, CellTiter-Glo 72 h), -0.313. For the same compound, the viability was 123% (inactive) in test [12] (at 0.000305 µM, OCI-C5x cells, with rucaparib 10 µM, 100% = cells with rucaparib alone); 103% (inactive) in test [12] (at 0.000305 µM, OCI-C5x cells, without rucaparib); 96.3% (active) in test [12] (at 0.000305 µM, OCI-P5x cells, with rucaparib 20 µM, 100% = cells with rucaparib alone); 88.7% (active) in test [12] (at 0.000305 µM, OCI-P5x cells, without rucaparib); 114% (inactive) in test [12] (at 0.00122 µM, OCI-C5x cells, with rucaparib 10 µM, 100% = cells with rucaparib alone); 112% (inactive) in test [12] (at 0.00122 µM, OCI-C5x cells, without rucaparib). Further, the viability in test [12] (at 0.00122 µM, OCI-P5x cells, with rucaparib 20 µM, 100% = cells with rucaparib alone) was 105% (inactive); in [12] (at 0.00122 µM, OCI-P5x cells, without rucaparib) it was 94% (active); in [12] (at 0.00488 µM, OCI-C5x cells, with rucaparib 10 µM, 100% = cells with rucaparib alone), 107% (inactive); in [12] (at 0.00488 µM, OCI-C5x cells, without rucaparib), 99.8% (active); in [12] (at 0.00488 µM, OCI-P5x cells, with rucaparib 20 µM, 100% = cells with rucaparib alone), 97.5% (active); in test [12] (at 0.00488 µM, OCI-P5x cells, without rucaparib), 91.6% (active). The viability was 123% (inactive) in [12] (at 0.0195 µM, OCI-C5x cells, with rucaparib 10 µM, 100% = cells with rucaparib alone); 96.3% (active) in [12] (at 0.0195 µM, OCI-C5x cells, without rucaparib); 97.8% (active) in test [12] (at 0.0195 µM, OCI-P5x cells, with rucaparib 20 µM, 100% = cells with rucaparib alone); 93.1% (active) in test [12] (at 0.0195 µM, OCI-P5x cells, without rucaparib); 126% (inactive) in [12] (at 0.0781 µM, OCI-C5x cells, with rucaparib 10 µM, 100% = cells with rucaparib alone); 101% (inactive) in test [12] (at 0.0781 µM, OCI-C5x cells, without rucaparib). Also, the viability in [12] (at 0.0781 µM, OCI-P5x cells, with rucaparib 20 µM, 100% = cells with rucaparib alone) was 81.8% (active); in test [12] (at 0.0781 µM, OCI-P5x cells, without rucaparib) it was 92% (active); in test [12] (at 0.313 µM, OCI-C5x cells, with rucaparib 10 µM, 100% = cells with rucaparib alone), 116% (inactive); in test [12] (at 0.313 µM, OCI-C5x cells, without rucaparib), 98.1% (active); in [12] (at 0.313 µM, OCI-P5x cells, with rucaparib 20 µM, 100% = cells with rucaparib alone) it was 91.9% (active); in test [12] (at 0.313 µM, OCI-P5x cells, without rucaparib), 94.6% (active). Also, the viability in test [12] (at 1.25 µM, OCI-C5x cells, with rucaparib 10 µM, 100% = cells with rucaparib alone) is 123% (inactive); in test [12] (at 1.25 µM, OCI-C5x cells, without rucaparib), 107% (inactive); in test [12] (at 1.25 µM, OCI-P5x cells, with rucaparib 20 µM, 100% = cells with rucaparib alone), 110% (inactive); in test [12] (at 1.25 µM, OCI-P5x cells, without rucaparib), 86.9% (active); in [12] (at 5 µM, OCI-C5x cells, with rucaparib 10 µM, 100% = cells with rucaparib alone) it was 131% (inactive); in test [12] (at 5 µM, OCI-C5x cells, without rucaparib) it was 115% (inactive). Also, the viability in [12] (at 5 µM, OCI-P5x cells, with rucaparib 20 µM, 100% = cells with rucaparib alone) was 76.9% (active); in test [12] (at 5 µM, OCI-P5x cells, without rucaparib), 82.8% (active).

Usually AC50 stands for the midpoint of the concentration-response curve, whichever way the signal moves. One may read the IC50 as the midpoint of a concentration-inhibition curve. For orientation: viability means a read-out of living cells in per cent, often relative to untreated cells.
